Results reported in paper PMC5540273 (PLoS ONE, 2017).

What was measured:
Settings in all cases: concentration: 1 μM, replicates: in singlicate; n = 1
JNK3 = test system: T1, JNK3
T1 construct: gene MAPK10

KIT-autoinhibited = test system: KIT-autoinhibited
KIT = test system: KIT
LATS1 = test system: LATS1
LATS2 = test system: LATS2
LCK = test system: LCK
LIMK1 = test system: LIMK1
LIMK2 = test system: LIMK2
LKB1 = test system: T2, LKB1
T2 construct: gene STK11

LOK = test system: T3, LOK
T3 construct: gene STK10

LRRK2 = test system: LRRK2
LTK = test system: LTK
LYN = test system: LYN
LZK = test system: T4, LZK
T4 construct: gene MAP3K13

MAK = test system: MAK
MAP3K15 = test system: MAP3K15
MAP3K1 = test system: MAP3K1
MAP3K2 = test system: MAP3K2
MAP3K3 = test system: MAP3K3
MAP3K4 = test system: MAP3K4
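Further: KINOMEscan kinase panel screen.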

SMILES	%Inh (JNK3)	%Inh (KIT-autoinhibited)	%Inh (KIT)	%Inh (LATS1)	%Inh (LATS2)	%Inh (LCK)	%Inh (LIMK1)	%Inh (LIMK2)	%Inh (LKB1)	%Inh (LOK)	%Inh (LRRK2)	%Inh (LTK)	%Inh (LYN)	%Inh (LZK)	%Inh (MAK)	%Inh (MAP3K15)	%Inh (MAP3K1)	%Inh (MAP3K2)	%Inh (MAP3K3)	%Inh (MAP3K4)
NS(=O)(=O)c1cccc(N/C=C2\C(=O)Nc3ccc(S(=O)(=O)Cc4c(Cl)cccc4Cl)cc32)c1 [GSK398099]	7%	0%	15%	41%	22%	13%	7%	28%	0%	0%	0%	0%	0%	0%	28%	0%	15%	0%	0%	0%
Cc1ccccc1Cn1ccn2c(=O)cc(N3CCOCC3)nc12 [GSK2269905]	1%	1%	14%	0%	0%	16%	18%	0%	0%	0%	0%	0%	0%	0%	0%	0%	2%	0%	0%	30%
O=C(Nc1n[nH]c2nc(-c3ccco3)c(Br)cc12)C1CCN(Cc2ccccc2)C1.O=C(O)[C@H](O)[C@@H](O)C(=O)O (stereo not shown) [SB-742034]	13%	7%	22%	0%	0%	5%	0%	0%	37%	0%	0%	11%	2%	0%	25%	12%	18%	21%	24%	0%
COc1ccc(CSc2nnc(-c3ccc4c(c3)CCO4)o2)cc1	0%	0%	0%	0%	0%	0%	0%	0%	6%	0%	0%	0%	0%	3%	0%	0%	0%	0%	0%	8%
CNc1nc(-c2ccc3c(N)n[nH]c3c2)cc(N2C[C@@H](C(=O)NC3CCCCC3)OC[C@H]2C)n1 [GSK2375584]	0%	7%	20%	0%	15%	19%	8%	24%	0%	0%	0%	0%	0%	35%	0%	0%	0%	0%	0%	0%
